Measured values reported in PMC10726135, “HNF4α isoforms regulate the circadian balance between carbohydrate and lipid metabolism in the liver”.
Whole data set: some 18,000 sequences, median “log2 normalized intensity” near 0.36, cut for the highest 2% near 7.3. This excerpt belongs to a sample that is enriched for the highest values.

target: T1, HNF4alpha8 (COS-7 nuclear extract) (Homo sapiens, UniProt P41235-5 1-452); assay: protein-binding microarray; COS-7 nuclear extract on double-stranded Agilent 4x180k PBM; binding buffer, salt, pH and temperature not given in the material; high values mean tight binding; conditions: chain copies: 2; label: 3' end of strand 1 on the slide; dsDNA, one strand shown
T1 sequence: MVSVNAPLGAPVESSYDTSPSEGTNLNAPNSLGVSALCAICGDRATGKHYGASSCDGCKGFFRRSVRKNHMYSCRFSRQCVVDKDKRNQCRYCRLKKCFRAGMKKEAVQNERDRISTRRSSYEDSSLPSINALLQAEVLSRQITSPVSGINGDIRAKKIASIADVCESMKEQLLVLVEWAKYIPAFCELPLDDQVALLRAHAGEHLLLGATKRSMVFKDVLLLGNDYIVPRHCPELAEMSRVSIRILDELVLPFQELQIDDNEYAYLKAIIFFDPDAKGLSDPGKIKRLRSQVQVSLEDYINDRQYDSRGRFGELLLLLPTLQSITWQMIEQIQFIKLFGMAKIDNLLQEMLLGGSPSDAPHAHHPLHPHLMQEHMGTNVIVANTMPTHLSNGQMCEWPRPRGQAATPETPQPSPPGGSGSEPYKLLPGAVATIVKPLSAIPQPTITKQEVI
Method in brief: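 A human HNF4α isoform was expressed in COS-7 cells by transient CaPO4 transfection, and nuclear extracts were prepared. These were applied to a custom Agilent SurePrint G3 4x180k array carrying ~44,000 test sequences in quadruplicate as double-stranded ~60-nt oligonucleotides, and an Agilent G2565CA scanner imaged bound HNF4α at 2-µm resolution. The background-corrected, normalized gProcessedSignal from Agilent software was used as the binding signal.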

Sequence	binding signal
TTTATCCTTTTTTGAAGGTTAAAGTCCATTGCCTAGGGAGATTAGAGTATCGGTCGA	7.82 log2 normalized intensity
TGATCTTTGAAACATAACAGCAACAACACAGCCTAGGGAGATTAGAGTATCGGTCGA	0.241 log2 normalized intensity
CTAATGGAGAGGATGGGGACAAAGGTCAAGGCCTAGGGAGATTAGAGTATCGGTCGA	8.12 log2 normalized intensity
TATACCTGTACACTTACAAGTGTACAAAGGGCCTAGGGAGATTAGAGTATCGGTCGA	2.96 log2 normalized intensity
GCCTCCATTAATTAACCTTTGAGCTGGGTGGCCTAGGGAGATTAGAGTATCGGTCGA	5.22 log2 normalized intensity
TCACTGACCTCTGCCCTACTGTATATCCTGGCCTAGGGAGATTAGAGTATCGGTCGA	2.89 log2 normalized intensity
TTAGAGAAAGGGTCAAAGGTTAAGCCATTGGCCTAGGGAGATTAGAGTATCGGTCGA	6.33 log2 normalized intensity
GTTGGTTTCTGGGATTTGTACAAGTGATTGGCCTAGGGAGATTAGAGTATCGGTCGA	1.63 log2 normalized intensity
CTTTGGACTTTTGAACTAAGGCTGGAATGAGCCTAGGGAGATTAGAGTATCGGTCGA	3.69 log2 normalized intensity
AACTCTCAGTTTGGCTCTTATGTCCCTCCTGCCTAGGGAGATTAGAGTATCGGTCGA	0.947 log2 normalized intensity
TTTCTGTCCAGAGTTTAAATGACCTCTGCCGCCTAGGGAGATTAGAGTATCGGTCGA	4.72 log2 normalized intensity
ACTTTGACCTTGGCACTGAAGAATGTCTAAGCCTAGGGAGATTAGAGTATCGGTCGA	2.09 log2 normalized intensity
TGTGGTAATAAGTTGGTGGACGCTGGGGAAGCCTAGGGAGATTAGAGTATCGGTCGA	0.488 log2 normalized intensity
TATCTTCTTTCAGTGTTGACCTTTGAACATGCCTAGGGAGATTAGAGTATCGGTCGA	9.23 log2 normalized intensity
GATTGACTCAGGCATTCTGACCTTTGTCTCGCCTAGGGAGATTAGAGTATCGGTCGA	7.94 log2 normalized intensity
GTACTTAAAAATGCCTTTCATCTTTGAGAAGCCTAGGGAGATTAGAGTATCGGTCGA	0.583 log2 normalized intensity
TTCCCTTGGAATGCCAGATGACCTTTGCCCGCCTAGGGAGATTAGAGTATCGGTCGA	10.2 log2 normalized intensity
TTTACTTATCATAAGTCAGCCTGGCTGAAGGCCTAGGGAGATTAGAGTATCGGTCGA	1.53 log2 normalized intensity
TGGACATTGGCCCTTTGACCTTTAATCAAGGCCTAGGGAGATTAGAGTATCGGTCGA	7.21 log2 normalized intensity
GAATTCCATCCCAGGTCCACAGTGCACATTGCCTAGGGAGATTAGAGTATCGGTCGA	2.26 log2 normalized intensity
CTGGCAGCACCTGAAGAATTTGGACTTTGCGCCTAGGGAGATTAGAGTATCGGTCGA	8.33 log2 normalized intensity
CTGAGACAACACTCAGGATACCTAAGCCCCGCCTAGGGAGATTAGAGTATCGGTCGA	1.33 log2 normalized intensity

Sequence	binding signal
GACCTGTCTTCCTGGTGACCTTTGTTTGGTGCCTAGGGAGATTAGAGTATCGGTCGA	5.66 log2 normalized intensity
AGGGCAAAGGTCACCAGCTAAGCTGTTACTGCCTAGGGAGATTAGAGTATCGGTCGA	5.83 log2 normalized intensity
CACTTACAAGTGTACAAAGGTCACTTCTGTGCCTAGGGAGATTAGAGTATCGGTCGA	7.03 log2 normalized intensity
CCACCCTATTGATGCAAGGACAATGTCTAGGCCTAGGGAGATTAGAGTATCGGTCGA	1.38 log2 normalized intensity
CTGCTGCCCAAAGGTCACCTCTTCAGATAGGCCTAGGGAGATTAGAGTATCGGTCGA	3.89 log2 normalized intensity
TTCCCTGAGTTTCCATTAACTGAACCTAGAGCCTAGGGAGATTAGAGTATCGGTCGA	1.69 log2 normalized intensity
AGAGCAAGGGTCAAGGGTCATTTGTTTTTAGCCTAGGGAGATTAGAGTATCGGTCGA	6.31 log2 normalized intensity
AAAGACTTGCTCATTGATGAGTGACCTTTGGCCTAGGGAGATTAGAGTATCGGTCGA	7 log2 normalized intensity
GTCTGACCAACCTGTCCAAAGGTCATCTGTGCCTAGGGAGATTAGAGTATCGGTCGA	7.75 log2 normalized intensity
TTTTTGGCCTTTACCCCTTGAGTTTGAACTGCCTAGGGAGATTAGAGTATCGGTCGA	4.12 log2 normalized intensity
CACTGGGGTCATGGAGCTGGAGGGCAAAGGGCCTAGGGAGATTAGAGTATCGGTCGA	4.08 log2 normalized intensity
TGATAAGATTTATCTCTCCAAGGTACTGTGGCCTAGGGAGATTAGAGTATCGGTCGA	0.189 log2 normalized intensity
TCCTGAGTGATTGTAGTGTCATTGTTATTTGCCTAGGGAGATTAGAGTATCGGTCGA	1.98 log2 normalized intensity
CTCTGAGATTCGGTGAGGGATTGTTTAGGTGCCTAGGGAGATTAGAGTATCGGTCGA	0.829 log2 normalized intensity
AGATAGTGACGGAGGTGACCTTTGGTTGTCGCCTAGGGAGATTAGAGTATCGGTCGA	6.24 log2 normalized intensity
ACCTCTGTAATAACTGCAGTGCCACTCGGGGCCTAGGGAGATTAGAGTATCGGTCGA	-0.418 log2 normalized intensity
AAAGGCTGTCACACTTGCCCTTTGCCCTCAGCCTAGGGAGATTAGAGTATCGGTCGA	8.84 log2 normalized intensity
CCCCGCCCGCAGCCCAGTCTTGGCCCCACCGCCTAGGGAGATTAGAGTATCGGTCGA	6.38 log2 normalized intensity
GAGTCCAAACTGGGACCTGTGACACTCTGCGCCTAGGGAGATTAGAGTATCGGTCGA	0.644 log2 normalized intensity
CACTTCCCGAGTGAGGCAATGCCTCGCCCTGCCTAGGGAGATTAGAGTATCGGTCGA	-0.664 log2 normalized intensity
CAAATAACATTCCTAACATTCTTCCTCACAGCCTAGGGAGATTAGAGTATCGGTCGA	-0.982 log2 normalized intensity
TTCACAGAGCAAGGGTCCAGATTAGAGCACGCCTAGGGAGATTAGAGTATCGGTCGA	2.52 log2 normalized intensity

Sequence	binding signal
ATATCCTGACTGCTGACCTTTAAGCCTATAGCCTAGGGAGATTAGAGTATCGGTCGA	4.7 log2 normalized intensity
CCCTCTGAGTGTTTGACCTTTCACCCAGAAGCCTAGGGAGATTAGAGTATCGGTCGA	7.2 log2 normalized intensity
CTGCCACATTTTTATCCTTTTTTGAAGGTTGCCTAGGGAGATTAGAGTATCGGTCGA	2 log2 normalized intensity
TCTTTTGACCTTTGCCTCATTCTTATTGCCGCCTAGGGAGATTAGAGTATCGGTCGA	5.61 log2 normalized intensity
TCTGCTGTACATATTTGCCAAGTGATAAGGGCCTAGGGAGATTAGAGTATCGGTCGA	1.01 log2 normalized intensity
CATCTTTGAAGAGCACAGGGTCAGCAGATCGCCTAGGGAGATTAGAGTATCGGTCGA	1.59 log2 normalized intensity
AGTGCTGCATGCAAAAAGGCTGACCTTTGAGCCTAGGGAGATTAGAGTATCGGTCGA	8.62 log2 normalized intensity
GGGCTGAGGATGAGGACTTTGGTCTTATTAGCCTAGGGAGATTAGAGTATCGGTCGA	4.45 log2 normalized intensity
ACACCTTTTCTAGCTGAGTTGACCTGTGTTGCCTAGGGAGATTAGAGTATCGGTCGA	4.51 log2 normalized intensity
CGTGGGCATGCCTCCCAGAGCATTGTTTATGCCTAGGGAGATTAGAGTATCGGTCGA	-0.764 log2 normalized intensity
TCTTAGGAAAGAACAGGTCAAAGGTCAGTTGCCTAGGGAGATTAGAGTATCGGTCGA	9.61 log2 normalized intensity
CCATATCACATTTTAAGGTCTGGCATTCTTGCCTAGGGAGATTAGAGTATCGGTCGA	1.1 log2 normalized intensity
TTCGGTGCTGACCTTTGTTCACATTTGTGCGCCTAGGGAGATTAGAGTATCGGTCGA	5.96 log2 normalized intensity
AGATTTGAATATGTACATGGACTTTGAACCGCCTAGGGAGATTAGAGTATCGGTCGA	10.6 log2 normalized intensity
AATGCCCAGGATTCCTTTTTCACTGCTCACGCCTAGGGAGATTAGAGTATCGGTCGA	-0.85 log2 normalized intensity
AAGGTCAGCAAGCCTGGAGTTCTGATGTTCGCCTAGGGAGATTAGAGTATCGGTCGA	0.91 log2 normalized intensity
GTGACCTTTGACCTCAGAGAGCCGGAAACTGCCTAGGGAGATTAGAGTATCGGTCGA	8.02 log2 normalized intensity
AATAGCCCCAAATTCCTTTCAAACTGTATTGCCTAGGGAGATTAGAGTATCGGTCGA	1.37 log2 normalized intensity
GAGGAGTGAGAACAGACAAAATTAAGTGATGCCTAGGGAGATTAGAGTATCGGTCGA	-0.842 log2 normalized intensity
TGCTCACGTTTTCCTGCTGACCCTCTCCCCGCCTAGGGAGATTAGAGTATCGGTCGA	4.22 log2 normalized intensity
AGAGCGATCAAAGGTCACAGAGACCACAGGGCCTAGGGAGATTAGAGTATCGGTCGA	5.89 log2 normalized intensity
ATCTAGGTGAGGGATGAGGACTTTGATCAGGCCTAGGGAGATTAGAGTATCGGTCGA	6.79 log2 normalized intensity

Sequence	binding signal
AACACTATCTTCTTTCAGTGTTGACCTTTGGCCTAGGGAGATTAGAGTATCGGTCGA	7.46 log2 normalized intensity
CCATCCTACAGGGTATGAATTTAACCTTTGGCCTAGGGAGATTAGAGTATCGGTCGA	4.92 log2 normalized intensity
CAATGACCTTTGACCCTTCTCTGGGAGAAAGCCTAGGGAGATTAGAGTATCGGTCGA	8.44 log2 normalized intensity
GATATTTAACCTTTGATCTGTAAGCTCTCTGCCTAGGGAGATTAGAGTATCGGTCGA	5.39 log2 normalized intensity
CTTAGAATCGAATTGTGAAACTCAGAATCAGCCTAGGGAGATTAGAGTATCGGTCGA	-0.796 log2 normalized intensity
GGGTCATGGAGCTGGAGGGCAAAGGTCAGAGCCTAGGGAGATTAGAGTATCGGTCGA	8.54 log2 normalized intensity
GAACAAAGGTTGGTGTGAACCAGGGTTAAGGCCTAGGGAGATTAGAGTATCGGTCGA	1.59 log2 normalized intensity
GGCATTCTGACCTTTGTCTCCAGGCAAACTGCCTAGGGAGATTAGAGTATCGGTCGA	5.6 log2 normalized intensity
CCCCCAGTGGAATGTGCCCTTTGACCTCTCGCCTAGGGAGATTAGAGTATCGGTCGA	10.3 log2 normalized intensity
TTCTTCCTGTTTGACCTTCGAACCCTTGCCGCCTAGGGAGATTAGAGTATCGGTCGA	9.64 log2 normalized intensity
GGCATTAATTCTTCTTTGAAAGTTTGGTGGGCCTAGGGAGATTAGAGTATCGGTCGA	1.65 log2 normalized intensity
CGGTCAGCTGCTTGACTTAGTACATGGCCTGCCTAGGGAGATTAGAGTATCGGTCGA	0.903 log2 normalized intensity
CCTTTGAGGAGGCCTTTCCTGACCCCTCCTGCCTAGGGAGATTAGAGTATCGGTCGA	4.78 log2 normalized intensity
AAAGGCCTTTGAAGCTTGAAGGAGTATATGGCCTAGGGAGATTAGAGTATCGGTCGA	0.256 log2 normalized intensity
TTCCCTACCCCCTGGGAGTAACCTGCTTGTGCCTAGGGAGATTAGAGTATCGGTCGA	2.25 log2 normalized intensity
TACATTGAACTTTGAACACCTCTTCTTTCTGCCTAGGGAGATTAGAGTATCGGTCGA	5.51 log2 normalized intensity
CAAATGAATAATCCCCTCCTGGACTTTGGTGCCTAGGGAGATTAGAGTATCGGTCGA	5.55 log2 normalized intensity
CTTCGCTGGAATGTCACAGGGATTACGATCGCCTAGGGAGATTAGAGTATCGGTCGA	0.569 log2 normalized intensity
ACTTTGCCTTTTGGCTAAAGTCCAAATTCCGCCTAGGGAGATTAGAGTATCGGTCGA	6.01 log2 normalized intensity
